High-throughput results: PubChem BioAssay, The Scripps Research Institute Molecular Screening Center
TEAD-YAP inh: TEAD-YAP interaction inhibition. HEK-TIYL cells, TEAD-Gal4/YAP UAS-luciferase luminescence. inhibition, % at 9.12 µM. 1.4% of 640,000 active. AID 1259422; in the data active means inhibition above about 32%
FBW7 activator: activators of human E3 ligase FBW7. Q969H0. AlphaScreen FBW7–phospho-cyclin E peptide binding, activator screen. normalized activity (activation), % at 26.1 µM. 0.13% of 650,000 active; in the data active means normalized activity above about 1.9%;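 further: purified mutant Fbw7 with reduced substrate affinity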
GPR151 ag: activates the human receptor GPR151; AID 1508602; 1% of 650,000 active; Q8TDV0; PathHunter beta-arrestin GPR151 cells, luminescence; activation, % at 11.2 µM; in the data active means activation above about 4.9%
Target sequence (Q8TDV0 whole entry, looked up): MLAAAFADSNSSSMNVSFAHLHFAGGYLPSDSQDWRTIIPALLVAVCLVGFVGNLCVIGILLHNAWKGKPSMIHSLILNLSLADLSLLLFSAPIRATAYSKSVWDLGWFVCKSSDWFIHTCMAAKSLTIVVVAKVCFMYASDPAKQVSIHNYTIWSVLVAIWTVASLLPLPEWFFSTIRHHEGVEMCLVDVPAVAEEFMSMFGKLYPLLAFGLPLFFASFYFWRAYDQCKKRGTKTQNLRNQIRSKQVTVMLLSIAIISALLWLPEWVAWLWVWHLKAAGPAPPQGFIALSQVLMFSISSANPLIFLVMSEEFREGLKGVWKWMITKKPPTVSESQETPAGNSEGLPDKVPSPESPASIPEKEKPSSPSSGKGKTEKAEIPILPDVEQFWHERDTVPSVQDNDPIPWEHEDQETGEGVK
MITF primary: inhibitors of human MITF; inhibition, % at 2.6 µM; 0.91% of 650,000 active; AlphaScreen MITF homodimerization, bead proximity signal; in the data active means inhibition above about 50%
MITF inh conf: confirmation of human MITF inhibitors. inhibition, % at 2.6 µM. shares compounds with MITF primary. AID 1259372. AlphaScreen MITF homodimerization, biotin/His-MITF beads. 16% of 4,700 active;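 active means inhibition above a cutoff derived from the DMSO control wells, cut at about 28% in these data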;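 further: inhibitors lower the bead chemiluminescence by keeping MITF from dimerizing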
AlphaScreen DR: optically interferes with AlphaScreen signal in dose response. AID 1259373. IC50, µM. shares compounds with MITF primary. 6% of 480 active. AlphaScreen optical interference counterscreen, cell-free; call rule not given here
AlphaScreen intf2: counter-screen: compounds optically interfering with AlphaScreen. shares compounds with MITF primary. LysRS AlphaScreen counterscreen, signal interference, triplicate. inhibition, % at 2.6 µM. 7.6% of 4,700 active. AID 1259376;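 active means inhibition above a cutoff derived from the DMSO control wells, cut at about 30% in these data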
Hits are given with their value; i = inactive; nt = no result shown. The list is not random: actives were taken first. Their share in the collection is about 3.5%.

SMILES | TEAD-YAP inh | FBW7 activator | GPR151 ag | MITF primary | MITF inh conf | AlphaScreen intf2 | others
CN1CCN(Cc2cc([N+](=O)[O-])c(O)c3ncccc23)CC1 | i | i | i | 96.9 | 105.3 | 100.6
Cc1cc(C)c(NC(=O)C2CCCCN2N)c(C)c1 (stereo not drawn) | i | i | i | i | nt | nt
COc1cc(Nc2nc(NCCCN3CCCC3=O)nc3nc[nH]c23)cc(OC)c1OC | i | i | i | i | nt | nt
COc1ccc(Nc2nc(Cl)c(C(F)(F)F)c(Cl)c2Cl)cc1 | i | i | i | i | nt | nt
O=C(CNCCN1CCOCC1)Nc1ccc(N2CCCCCC2)cc1 | i | i | i | i | nt | nt
Nc1nc2ccc(S(=O)(=O)O)cc2s1 | i | i | i | i | nt | nt
Cc1ccc(Nc2nc(-c3ccccn3)cs2)c(C)c1 | 57 | i | i | 51 | i | 39
CCC(C)c1ccccc1OCCCNCCCOC (stereo not drawn) | i | i | i | 60 | i | i
COc1ccccc1NC(=O)CNCCN1CCOCC1 | i | i | i | 86 | i | i
Cc1nc(NCCCN2CCOCC2)c2c3c(sc2n1)CCCC3 | i | i | i | 74 | i | i
CC(C)Nc1nc(Cl)nc(Nc2ccc(I)cc2)n1 | i | i | i | i | nt | nt
O=C(c1ccccc1)c1cc2cc(Cl)ccc2oc1=O | i | i | i | i | nt | nt
CCOC(=O)c1cccc(Nc2nc(-c3ccccc3Cl)nc3ccccc23)c1 | i | i | i | i | nt | nt
CCCN1CCC(N2CCN(S(C)(=O)=O)CC2)CC1 | i | i | i | 68 | i | i
CCOC(=O)N1CCN(C(=S)Nc2ccc(OCC)cc2)CC1 | i | i | i | 102 | 64 | i | AlphaScreen DR=i
COc1ccc(CN2CCC(N3CCCCC3)CC2)cc1 | i | i | i | 54 | i | i
COc1ccc([N+](=O)[O-])cc1N(CC(=O)O)S(C)(=O)=O | i | i | i | 59 | i | i
COCCCNC(=O)CSc1ccc(C(=O)Nc2ccc(Cl)cc2F)cc1[N+](=O)[O-] | i | i | i | i | nt | nt
COC(=O)c1ccc(N(C(=O)c2ccco2)C(C(=O)NC2CCCC2)c2cccnc2)cc1 (stereo not drawn) | i | i | i | i | nt | nt
Cc1sc2ncnc(N(C)CCc3ccccn3)c2c1C | i | i | i | 73 | i | i
CCOC(=O)c1c(C=O)c(C)n(Cc2ccccc2F)c1C | i | i | i | i | nt | nt
COc1ccccc1NC(=O)C(=O)N/N=C(\C)CC(=O)Nc1cccc(C(F)(F)F)c1 | i | i | i | i | nt | nt
COc1ccc(CN2CCN(S(=O)(=O)c3ccc([N+](=O)[O-])cc3)CC2)cc1 | i | i | i | 53 | i | i
C=CCn1c(SCC)nnc1-c1ccc([N+](=O)[O-])cc1 | i | i | i | i | nt | nt
CCN1C(=O)CSc2ccc(C(=O)NC3CCCCC3C)cc21 (stereo not drawn) | i | i | i | i | nt | nt
SMILES | TEAD-YAP inh | FBW7 activator | GPR151 ag | MITF primary | MITF inh conf | AlphaScreen intf2 | others
O=C(CCc1ccccc1)Nc1nnc(-c2cccs2)s1 | i | i | i | 55 | i | i
OC1CCN(Cc2ccc(Cl)cc2)CC1 | i | i | i | i | nt | nt
O=C(C1CCN(Cc2nc3ccccc3[nH]2)CC1)N1CCN(c2ccc(F)cc2)CC1 | i | i | i | 58 | i | i
O=C(Cc1cccs1)NCCCN1CCOCC1 | i | i | i | 101.9 | i | i
COc1cc(/C=N\NC(=O)CN2CCN(C)CC2)cc2c1OCO2 | i | i | i | 51 | i | i
CCOC(=O)C1=C(C)N=c2s/c(=C\c3cccc([N+](=O)[O-])c3)c(=O)n2C1c1ccccc1 (stereo not drawn) | i | i | i | i | nt | nt
CCOC(=O)C1=C(C)OC(N)=C(C#N)C1c1cccs1 (stereo not drawn) | i | i | i | i | nt | nt
COCc1ccc([C@@H]2C[C@H]3CN(C4Cc5ccccc5C4)C(=O)[C@]34CCCN24)o1 | i | i | i | i | nt | nt
CC(C)(C)c1csc(CN2CCN(CC(=O)NC3CCCCC3)CC2)n1 | i | i | i | i | nt | nt
O=C1N[C@H](Cc2ccccc2)C(=O)N2CCN(C(=O)NCc3ccccc3)C[C@H]12 | i | i | i | 69 | 64 | i | AlphaScreen DR=i
Cc1nn(C2CCS(=O)(=O)C2)c(Cl)c1CNCCCOC(C)C (stereo not drawn) | i | i | i | 51 | i | i
COc1ccccc1C(=O)NC1(C(F)(F)F)NC(=O)N(c2ccccc2)C1=O (stereo not drawn) | i | i | i | 88 | i | i
COCCNCC(=O)Nc1ccc(N2CCCCC2)cc1 | i | i | i | 60.9 | i | i
Cn1cc(CN[C@H]2C[C@H]3C(=O)N[C@@H](CO)C(=O)N3C2)c(-c2ccccc2)n1 | i | i | i | i | nt | nt
COc1ccc(Cl)c2c1N[C@@H](c1ccccc1Br)[C@H]1CC=C[C@@H]21 | i | i | i | i | nt | nt
O=C(O)Cc1ccc(N=Cc2cccc([N+](=O)[O-])c2O)cc1 | i | i | i | 94 | i | i
CC1CS(=O)(=O)N(c2cccc(C(=O)N3CCN(c4ccccc4F)CC3)c2)C1=O (stereo not drawn) | i | i | i | i | nt | nt
O=C(Nc1ccc2ccccc2c1)/C(=C/c1cccc([N+](=O)[O-])c1)NC(=O)c1ccccc1Br | i | i | i | i | nt | nt
Clc1ccccc1CN1CCN(C2CCCCCC2)CC1 | i | i | i | 74 | i | i
COc1cccc(CN2CCN(Cc3ccccc3[N+](=O)[O-])CC2)c1 | i | i | i | 64 | i | i
COc1ccc(OC)c(CN2CCN(C(=O)c3cccnc3)CC2)c1 | i | i | i | 58.6 | i | i
Clc1cc2c(c3ncccc13)OCN(CC1CCCO1)C2 (stereo not drawn) | i | i | i | 87.9 | 100.1 | 100.6
CCOC(=O)N1CCN(C(=O)CN2C(=O)c3cc(Cl)c(Cl)cc3C2=O)CC1 | i | i | i | i | nt | nt
COc1ccc(C)cc1NC(=O)CNCC1CCCO1 (stereo not drawn) | i | i | i | 53 | i | i
O=C(N/N=C/c1ccccc1Cl)c1cccs1 | i | i | i | i | nt | nt
SMILES | TEAD-YAP inh | FBW7 activator | GPR151 ag | MITF primary | MITF inh conf | AlphaScreen intf2 | others
COc1ccc(CCNc2ncnc3c2nc(N2CCOCC2)n3C(C)C)cc1 | i | i | i | i | nt | nt
N/C(=N\OC(=O)c1ccccc1)c1ccc(Cn2cc(C(F)(F)F)ccc2=O)cc1 | i | i | i | 54 | i | i
COc1ccc(C2(CN=Cc3ccc([N+](=O)[O-])cc3)CCOCC2)cc1OC | i | i | i | i | nt | nt
CCn1cc(-c2nnc(SCC(=O)c3ccccc3)n2C)ccc1=O | i | i | i | i | nt | nt
CN(C)CCCCOc1ccc([N+](=O)[O-])cc1 | i | i | i | 77 | i | i
Cc1ccc(Cn2c(=N)n(CC(O)COc3ccc(Cl)cc3)c3ccccc32)cc1 (stereo not drawn) | i | i | i | 64.3 | i | i
CCOc1cccc(C2CC(c3cccc(Br)c3)=NC(c3ccc(C)cc3)N2)c1O (stereo not drawn) | i | i | i | i | nt | nt
COc1cccc(OC)c1C(=O)N1CCN(Cc2cccc(Br)c2)CC1 | i | i | i | 64 | i | i
CCOC(=O)CN(C)Cc1ccc(OC)cc1OC | i | i | i | i | nt | nt
COc1ccc(CCNC(N)=S)cc1OC | i | i | i | 63 | i | i
O=C(c1ccc(CSc2ccccc2)cc1)N1CCOCC1 | i | i | i | i | nt | nt
COc1ccc(/C=c2\sc3nc(-c4ccc(OC)c(OC)c4)nn3c2=O)cc1OC | i | i | i | i | nt | nt
